# Measurements: the supplement of paper PMC7156485
# ± gives the standard deviation of the averaged measurements.
# System: TDF
# Test: cell number relative to DMSO (% of DMSO); higher = more cells (less growth inhibition / toxicity)
# Details: concentration: 10 µM; 24 h
# Outline: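 Six fields per well were imaged at ×10 after the cells were fixed in 3.7% formaldehyde and stained with a rabbit anti-H1.0 antibody, an AlexaFluor 647 secondary and DAPI. The HCC1569 and TDF cells had been plated at 800 per well in 384-well plates (RPMI, 10% FBS) and treated in triplicate with compounds at 10 µM for 24 h at 37 °C. The values are the median of replicates of H1.0 nuclear intensity or cell number, as percent of the plate control. Smoothing for positional effects was applied to HCC1569 data.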
# 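Also: TDF denotes transformed human dermal fibroblasts of mesenchymal origin.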
row,SMILES,cell number
1,"Cl.FC(F)(F)c1cc(COC2CCCNC2c2ccccc2)cc(C(F)(F)F)c1 [L-733,060 hydrochloride]",91.3
2,CCCCCCCCCCCC=CCCCCC(=O)O [6(E)-Octadecenoic acid],101
3,CCCCCC(O)C=CC1C(O)CC(=O)C1CCCCCCC(=O)O (stereo not given) [Prostaglandin E1],109 ± 10
4,CC1(C)CC=C(c2cnc3ccccc3c2)c2cc(C(=O)Nc3ccc(C(=O)O)cc3)ccc21,99.3
5,CC(C)=CCc1cc2c(cc1O)oc(=O)c1c3ccc(O)cc3oc21,95.7
6,CCOC(=O)Nc1ccc(NCc2ccc(F)cc2)nc1N.O=C(O)C=CC(=O)O [Flupirtine maleate],99.2
7,CN(C(Cc1ccc(OS(=O)(=O)c2cccc3cnccc23)cc1)C(=O)N1CCN(c2ccccc2)CC1)S(=O)(=O)c1cccc2cnccc12 (stereo not given),95.6 ± 12
8,Nc1nc(=O)c2ncc(=O)[nH]c2[nH]1 [Isoxanthopterin],108
9,CC(C)NCC(O)COc1ccc(CCOCC2CC2)cc1.Cl (stereo not given) [Betaxolol hydrochloride],122
10,CC(=O)N[C@@H](CS)C(=O)O [N-Acetyl-L-Cysteine],115
11,COc1ccc2c(c1)c(CC(=O)Nc1ccc(NC(C)=O)cc1)c(C)n2C(=O)c1ccc(Cl)cc1 [N-(4-acetamidophenyl)indomethacinamide],70.1
12,CCOC(=O)C(C)(C)Oc1ccc(Cl)cc1 [Clofibrate],99.8 ± 6.2
13,CS(=O)(=O)O.NC(=NC(=O)c1nc(Cl)c(N)nc1N)Nc1ccccc1 [Phenamil methanesulfonate],116
14,Cc1ccc(S(=O)(=O)Cc2nc(-c3ccc(C(=O)NCc4cccnc4)cc3)oc2C)cc1,86.8
15,Cc1nc2ccccn2c(=O)c1CCN1CCC(C(=O)c2ccc(F)cc2)CC1 [Pirenperone],100
16,CCN(CC)Cc1ccc(C(=O)N(CCc2ccccc2OC)[C@@H]2CCNC2)cc1.Cl.Cl,95.9
17,CCCCCOC(=O)Nc1nc(=O)n(C2OC(C)C(O)C2O)cc1F (stereo not given) [Capecitabine],98.9
18,CCCOc1ccccc1-c1nc2[nH][nH]nc-2c(=O)n1 [Zaprinast],113 ± 8.6

row,SMILES,cell number
1,CC(=O)SCC(Cc1ccccc1)C(=O)NCC(=O)OCc1ccccc1 (stereo not given) [Racecadotril],117
2,O=C1NC(=O)c2c1c1c3ccccc3[nH]c1n1cncc21 [Isogranulatimide],96.4
3,Cc1cc2nc3c(=O)[nH]c(=O)nc-3n(C)c2cc1C=O,97.8
4,CCN1CCCC1CNC(=O)c1cc(S(N)(=O)=O)ccc1OC (racemic),118
5,C=C(c1ccc(C(=O)O)cc1)c1cc2c(cc1C)C(C)(C)CCC2(C)C [Bexarotene],103
6,CC(=O)C1(O)CCC2C3CCC4=CC(=O)CCC4(C)C3CCC21C (stereo not given) [17- Hydroxyprogesterone],96
7,CS(=O)(=O)c1ccc(-c2cc(Br)sc2-c2ccc(F)cc2)cc1,100
8,CC(=O)O.O=C(O)c1ccc2c3c1cccc3c(=O)n1c3ccccc3nc21,89.6
9,CS(=O)(=O)O.Cc1ccc(NC(=O)c2ccc(CN3CCN(C)CC3)cc2)cc1Nc1nccc(-c2cccnc2)n1 [Imatinib],95.8
10,C=CC(C)(O)CCC1C(C)(O)CCC2C(C)(C)CCCC21C (stereo not given) [Sclareol],90.1
11,CCC=CCC=CCC=CCC=CCC=CCCCC(=O)O,102
12,CC(=O)Oc1ccccc1C(=O)O [Acetylsalicylic Acid],99
13,COc1cc(C2Oc3cc(C4Oc5cc(O)cc(O)c5C(=O)C4O)ccc3OC2CO)ccc1O (stereo not given) [Silybine],103
14,O=C1NC(=O)C(c2cnc3ccccn23)=C1c1cn2c3c(cc(F)cc13)CN(C(=O)N1CCCCC1)CC2,63
15,CC(C)(CO)C(O)C(=O)NCCC(=O)O (stereo not given) [Pantothenic acid],95.9
16,C=C1CC2C3C=C(C)C4=CC(=O)CCC4(C)C3CCC2(C)C1(OC(C)=O)C(C)=O (stereo not given) [Melengestrol Acetate],103
17,NC1CCN(c2c(F)cc3c(=O)c(C(=O)O)cn(C4CC4)c3c2Cl)C1 (stereo not given) [Clinafloxacin],101
